We go through eight compounds from PubChem BioAssay.

Active and inactive are the calls of the source.

Assay [1] can be described thus: E. coli DRC41 culture turbidity changes, primary screen, E. coli filamentation inducer project, strain DRC41, OD650, 48 h (AID 1152).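 Also: E. coli MC1000 strain DRC41 lacking acrAB efflux pump and sulA.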 Particulars: E. coli DRC41 (acrAB sulA), higher = more signal, called active from +8 up or from −8 down.
A short description of assay [2]: small-molecule binders of probe aLefty1, primary screen, biochemical, small-molecule microarray, 635/667 nm fluorescence (AID 1153).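 Also: score merges spot fluorescence with signal-to-noise ratio from the scanned slide images.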 Particulars: higher = more signal.
The nature of assay [3]: PSAC antagonists in infected red cells, primary screen, cell-based, P. falciparum Indochina, OD700, 1 h (AID 1154). To be noted: P. falciparum Indochina infected RBC osmotic lysis, higher = more signal, called active from +8 up or from −8 down.
Assay [4] in a line: PSAC antagonists in infected red cells, primary screen, cell-based, P. falciparum Indochina, OD700, 2 h (AID 1155).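 Also: lysis reports solute entry through the parasite surface anion channel PSAC; channel blockers reduce lysis of infected cells.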 Particulars: P. falciparum Indochina infected erythrocytes, osmotic lysis OD700; higher = more signal, called active from +8 up or from −8 down.
Assay [5] is described as follows: osmotic lysis modulators in infected erythrocytes, primary screen, PSAC antagonist project, cell-based, P. falciparum Indochina, OD700, 3 h (AID 1156). Particulars: higher = more signal, called active from +8 up or from −8 down.
Assay [6] can be described thus: PSAC antagonists in infected red cells, primary screen, cell-based, P. falciparum Indochina, OD700, 18 h (AID 1157). Particulars: P. falciparum Indochina infected erythrocytes, osmotic lysis OD700, 18 h; higher = more signal, called active from +8 up or from −8 down.
The nature of assay [7]: modulators of S6 phosphorylation in cells, primary screen, cell-based, A549, cytoblot, luminescence, serum-stimulated (AID 1158).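 Also: serum-stimulated A549 lung adenocarcinoma cells; signal is phosphorylated S6 detected by cytoblot immunostaining with HRP secondary.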 To be noted: A549 phospho-S6 cytoblot, 5 h, higher = more signal.
Assay [8] addresses NADPH oxidase 2 (Homo sapiens) (UniProt P04839). Put plainly: NOX2-dependent H2O2 signal modulators, primary screen, NOX inhibitor project, cell-based, HEK293-NOX2, PMA-stimulated, Amplex Red fluorescence (AID 1159). Also: test concentration not given here. To be noted: 45 min, higher = more signal, called active from +8 up or from −8 down.
In assay [9] the target is NADPH oxidase 4 (Homo sapiens) (UniProt Q9NPH5). Put plainly: NOX4-dependent H2O2 signal modulators, primary screen, NOX inhibitor project, cell-based, HEK293-NOX4, tetracycline-induced, Amplex Red fluorescence (AID 1160). Particulars: 45 min, higher = more signal, called active from +8 up or from −8 down.
Sequence of NADPH oxidase 4 (Homo sapiens) (Q9NPH5 whole entry, looked up): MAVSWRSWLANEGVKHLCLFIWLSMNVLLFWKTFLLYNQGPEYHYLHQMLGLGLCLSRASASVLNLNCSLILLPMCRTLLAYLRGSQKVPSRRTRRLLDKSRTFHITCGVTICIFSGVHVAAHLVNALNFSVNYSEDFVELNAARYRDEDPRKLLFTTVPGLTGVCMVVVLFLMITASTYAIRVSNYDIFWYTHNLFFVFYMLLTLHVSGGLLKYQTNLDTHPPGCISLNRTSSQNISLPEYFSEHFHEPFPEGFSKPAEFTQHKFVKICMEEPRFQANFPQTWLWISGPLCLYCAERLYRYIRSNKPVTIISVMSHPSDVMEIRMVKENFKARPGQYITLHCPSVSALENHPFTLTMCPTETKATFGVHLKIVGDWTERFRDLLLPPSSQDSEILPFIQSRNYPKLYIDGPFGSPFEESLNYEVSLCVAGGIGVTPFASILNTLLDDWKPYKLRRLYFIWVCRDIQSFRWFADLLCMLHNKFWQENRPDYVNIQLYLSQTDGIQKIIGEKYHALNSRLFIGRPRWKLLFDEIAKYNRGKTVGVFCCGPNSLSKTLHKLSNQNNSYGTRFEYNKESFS
Assay [10] has as its target NADPH oxidase 5 (Homo sapiens) (UniProt Q96PH1). Put plainly: NOX5-dependent H2O2 signal modulators, primary screen, NOX inhibitor project, cell-based, HEK293-NOX5, Amplex Red fluorescence (AID 1161). Particulars: HEK293-NOX5, ionomycin, 45 min, higher = more signal.
A short description of assay [11]: A549 cell viability effects, profiling panel, calcein-AM fluorescence, 48 h, basal (AID 1162). Also: test concentration not given here. Particulars: higher = more signal.
Assay [12] is described as follows: adipocyte viability effects, profiling panel, cell-based, 3T3-L1 adipocytes, calcein-AM fluorescence, 48 h, basal (AID 1163). Also: test concentration not given here. Particulars: 3T3-L1 adipocytes viability, higher = more signal.
Assay [13] is described as follows: HepG2 cell viability effects, profiling panel, calcein-AM fluorescence, 48 h, basal (AID 1164). Also: test concentration not given here. To be noted: higher = more signal.
Assay [14] can be described thus: MM1S cell viability effects, profiling panel, calcein-AM fluorescence, 48 h, basal (AID 1165).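 Also: viability of MM1S multiple myeloma cells under basal unstimulated conditions; test concentration not given here.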 To be noted: higher = more signal.
Assay [15] is described as follows: basal RPMI8226 viability, no added stimulus, profiling panel, cell-based, calcein-AM fluorescence, 48 h, PK04 Diversity Set (AID 1166).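 Also: cells grown under basal conditions without added stimulus; test concentration not given here.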 Particulars: RPMI8226 myeloma viability, higher = more signal.
Assay [16] can be described thus: basal HepG2 mitochondrial membrane potential changes, profiling panel, cell-based, JC-1 fluorescence, 24 h, 100 nL compound (AID 1167). Also: test concentration not given here. To be noted: higher = more signal.
Assay [17] is described as follows: basal 3T3-L1 adipocyte mitochondrial potential changes, profiling panel, cell-based, JC-1 fluorescence, 3T3-L1 adipocytes, 24 h, 100 nL compound (AID 1168). Also: test concentration not given here. To be noted: JC-1 mitochondrial fluorescence, higher = more signal, called active from +8 up or from −8 down.
Assay [18] can be described thus: basal RPMI8226 mitochondrial membrane potential changes, profiling panel, cell-based, JC-1 fluorescence, 24 h, 100 nL compound (AID 1169). Also: test concentration not given here. Particulars: RPMI8226 myeloma, JC-1 mitochondrial potential fluorescence, higher = more signal.
The nature of assay [19]: basal MM1S mitochondrial membrane potential changes, profiling panel, cell-based, JC-1 fluorescence, 24 h, 100 nL compound (AID 1170). Also: test concentration not given here. To be noted: higher = more signal.
The nature of assay [20]: A549 lung cancer cell viability effects, profiling panel, resazurin fluorescence, 24 h, PK04 Diversity Set (AID 1171). Also: test concentration not given here. To be noted: higher = more signal, called active from +8 up or from −8 down. In general terms: Alamar Blue is a resazurin reagent that responds to reducing activity.

Sequence of NADPH oxidase 5 (Homo sapiens) (Q96PH1 whole entry, looked up): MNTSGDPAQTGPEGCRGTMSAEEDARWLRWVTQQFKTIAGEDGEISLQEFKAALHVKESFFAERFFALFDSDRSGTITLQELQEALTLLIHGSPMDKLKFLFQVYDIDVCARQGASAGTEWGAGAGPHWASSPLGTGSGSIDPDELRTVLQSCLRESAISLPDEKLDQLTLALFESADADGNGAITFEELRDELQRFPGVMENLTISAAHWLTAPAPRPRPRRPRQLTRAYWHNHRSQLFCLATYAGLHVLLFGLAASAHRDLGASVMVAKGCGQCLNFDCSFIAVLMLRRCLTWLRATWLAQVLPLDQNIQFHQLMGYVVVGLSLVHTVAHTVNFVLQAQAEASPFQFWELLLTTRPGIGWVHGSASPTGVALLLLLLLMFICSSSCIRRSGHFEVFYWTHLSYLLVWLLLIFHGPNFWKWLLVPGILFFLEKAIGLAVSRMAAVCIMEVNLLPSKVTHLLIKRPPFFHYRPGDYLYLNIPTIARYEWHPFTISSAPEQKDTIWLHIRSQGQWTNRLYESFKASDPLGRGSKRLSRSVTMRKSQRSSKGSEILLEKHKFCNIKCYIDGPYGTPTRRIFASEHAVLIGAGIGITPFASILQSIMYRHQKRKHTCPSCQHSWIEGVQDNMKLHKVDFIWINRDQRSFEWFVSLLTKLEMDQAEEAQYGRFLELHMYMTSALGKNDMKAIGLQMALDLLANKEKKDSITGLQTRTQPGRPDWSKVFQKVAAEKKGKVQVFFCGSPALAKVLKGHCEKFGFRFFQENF
Sequence of NADPH oxidase 2 (Homo sapiens) (P04839 whole entry, looked up): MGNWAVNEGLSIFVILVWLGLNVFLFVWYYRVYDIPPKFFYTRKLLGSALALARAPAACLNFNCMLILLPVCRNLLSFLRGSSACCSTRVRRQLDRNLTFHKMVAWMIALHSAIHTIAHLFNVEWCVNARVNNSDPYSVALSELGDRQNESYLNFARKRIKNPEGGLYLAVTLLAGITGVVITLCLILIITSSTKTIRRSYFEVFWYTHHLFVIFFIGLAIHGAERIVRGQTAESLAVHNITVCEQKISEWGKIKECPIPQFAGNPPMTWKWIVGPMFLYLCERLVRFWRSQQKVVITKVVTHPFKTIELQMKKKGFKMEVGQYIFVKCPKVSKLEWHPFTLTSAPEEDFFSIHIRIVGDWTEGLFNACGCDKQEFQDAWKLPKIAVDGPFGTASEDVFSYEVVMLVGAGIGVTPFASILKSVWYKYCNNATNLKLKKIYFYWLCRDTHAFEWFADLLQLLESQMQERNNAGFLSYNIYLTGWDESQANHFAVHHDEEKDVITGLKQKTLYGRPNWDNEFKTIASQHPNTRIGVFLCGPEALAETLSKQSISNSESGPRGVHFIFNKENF

Take `COc1ccc(O[C@H]2C=C[C@@H](c3ccccc3)O[C@@H]2CON=C(C)C)cc1`: the z-score in assay [1] was -2.05 (inactive); in assay [3], 0.288 (inactive); in [4] it was -0.0779 (inactive); in assay [5] it was -0.541 (inactive); in [6], 0.196 (inactive); in [7], -0.807. Also, the z-score in assay [8] was -0.254 (inactive); in [9], -0.311 (inactive); in [10] it was -0.684; in [11], 0.124; in assay [12], -0.556; in assay [13], -0.462. Also, the z-score in assay [14] is -1.53; in [15], -0.372; in [16], -1.18; in assay [17], 0.148 (inactive); in assay [18], 0.472; in assay [19], -0.867. In addition, the z-score in assay [20] is 0.0001 (inactive). Also, the composite z-score in [2] turned out to be 0.407.

Turning to `CO[C@H]1COC(=O)[C@@H]2CCCN2C(=O)CC=C[C@@H](C)[C@H](OC)COC(=O)[C@@H](OCc2ccccc2)C=C[C@@H]1C`, the z-score in [1] was -0.33 (inactive); in assay [3] it was 0.946 (inactive); in assay [4], -0.82 (inactive); in [5], -0.0897 (inactive); in assay [6] it was -1.41 (inactive); in [7] it was 0.917. Further, the z-score is 0.291 (inactive) in [8]; 0.275 (inactive) in [9]; 0.245 in [10]; -0.622 in [11]; 0.852 in assay [12]; 0.305 in assay [13]. Further, the z-score was 0.41 in assay [14]; -0.697 in assay [15]; 0.887 in assay [16]; 0.377 (inactive) in assay [17]; 0.0666 in assay [18]; -0.305 in assay [19]. Further, the z-score in assay [20] is 0.0375 (inactive). Besides, in [2], the composite z-score was -0.147.

With `CC(CCN1CCc2nc(-c3ccccc3)c(-c3ccccc3)cc2C1)=NOC[C@@H](O)[C@H]1O[C@@H]2OC(C)(C)O[C@@H]2[C@H]1O`, the z-score in assay [1] is 0.784 (inactive); in assay [3] it was 1.47 (inactive); in assay [4], 0.239 (inactive); in assay [5], 0.318 (inactive); in [6], 0.244 (inactive); in assay [7], -0.0979. The z-score in [8] was -5.63 (inactive); in assay [9], -1.69 (inactive); in assay [10], -4.61; in assay [11], 1.89; in [12], -0.144; in assay [13], 1.62. For the same compound, the z-score in [14] is -2.72; in assay [15] it was -0.676; in assay [16], 2.55; in [17], -1.54 (inactive); in assay [18] it was -0.109; in assay [19], 0.0398. Moreover, the z-score in [20] was -0.555 (inactive). The same compound showed a composite z-score in assay [2] of -0.0099.

With `O=C(NN=C1C[C@@H](O)[C@@H](O)[C@@H]2[C@@H]3C(=O)N(C[C@@H]4CCCO4)C(=O)[C@@H]3CC[C@@H]12)OCc1ccccc1`, the z-score in [1] was 0.828 (inactive); in assay [3], 0.423 (inactive); in [4], -1.35 (inactive); in assay [5] it was 0.449 (inactive); in assay [6] it was -1.97 (inactive); in [7], 2.18. The z-score in assay [8] was -0.532 (inactive); in [9], 0.554 (inactive); in [10], 0.8; in [11], 0.468; in assay [12] it was 0.211; in assay [13], -0.293. The z-score in assay [14] is -0.745; in [15] it was 0.215; in assay [16], 0.795; in [17], 0.131 (inactive); in assay [18], 0.103; in assay [19], -0.989. Also, the z-score in [20] is -0.451 (inactive). This compound also showed a composite z-score in assay [2] of -0.24.

In the case of `CCOC(=O)CCN1C(=O)[C@H]2[C@H]3[C@H](O)[C@H](O)CC(=NNC(=O)OCc4ccccc4)[C@@H]3CC[C@H]2C1=O`, the z-score in [1] was 0.809 (inactive); in assay [3] it was 0.0026 (inactive); in [4] it was -0.37 (inactive); in assay [5] it was -0.371 (inactive); in assay [6], -0.0393 (inactive); in [7], 0.33. Also, the z-score in [8] is -4.57 (inactive); in [9], 0.0939 (inactive); in assay [10], 0.181; in [11], -0.0996; in [12], 0.902; in assay [13] it was 0.554. For the same compound, the z-score in assay [14] is 0.457; in assay [15], -0.359; in assay [16], -0.398; in [17], -0.773 (inactive); in assay [18], 0.279; in assay [19], -0.614. Further, in assay [20], the z-score was -0.744 (inactive). Moreover, in assay [2], the composite z-score is -0.147.

On to `COC(=O)[C@H](C)NC(=O)CCC1CC(OC(=O)NCc2ccc3c(c2)OCO3)CC2(CCCC(COC(=O)NCC3CCCCC3)O2)O1` (stereo not given in full), for which the z-score in [1] was -0.23 (inactive); in [3], 0.858 (inactive); in [4] it was -0.53 (inactive); in [5], -0.508 (inactive); in assay [6], -0.167 (inactive); in assay [7], 0.224. Also, the z-score in [8] is -0.373 (inactive); in assay [9], 0.62 (inactive); in assay [10] it was -0.651; in assay [11] it was -0.374; in assay [12], -0.335; in assay [13] it was -0.653. Also, the z-score in assay [14] was -3.22; in assay [15], -0.103; in assay [16], -0.283; in [17] it was -0.183 (inactive); in assay [18] it was 0.34; in [19] it was -0.0549. The z-score in [20] is 0.619 (inactive). The composite z-score in [2] is -0.0984.

As for `CCOC(=O)[C@H](CC(C)C)NC(=O)CCC1CC(OC(=O)NCCc2ccc(F)cc2)CC2(CCCC(COC(=O)NCC(c3ccccc3)c3ccccc3)O2)O1` (stereo not given in full), the z-score was -1.18 (inactive) in [1]; 4 (inactive) in [3]; -0.523 (inactive) in [4]; 0.784 (inactive) in assay [5]; -0.316 (inactive) in assay [6]; 0.0441 in assay [7]. Further, the z-score in assay [8] was 1.47 (inactive); in assay [9] it was 1.88 (inactive); in assay [10], 1.52; in assay [11] it was 0.0775; in assay [12], 0.0775; in assay [13] it was -0.912. Moreover, the z-score in assay [14] is -0.325; in [15], 0.497; in [16] it was -0.898; in assay [17], -0.516 (inactive); in [18] it was 0.872; in [19] it was -0.019. The z-score in assay [20] is 0.171 (inactive). In assay [2], this compound came in with a composite z-score of -0.147.

As for `C[C@@H]1NC(=O)[C@@H](C)COC(=O)[C@H](C)NC(=O)[C@@H](C)COC1=O`, the z-score was -2.21 (inactive) in assay [1]; 0.116 (inactive) in [3]; -0.334 (inactive) in [4]; -0.172 (inactive) in assay [5]; -1.15 (inactive) in [6]; 0.35 in [7]. Also, the z-score in assay [8] is -0.0632 (inactive); in assay [9], -1.11 (inactive); in assay [10] it was 0.136; in assay [11], -0.838; in [12], 1.19; in [13], 0.1. For the same compound, the z-score in assay [14] is -0.426; in assay [15] it was -0.604; in [16], 0.503; in assay [17] it was 0.42 (inactive); in assay [18], 0.0799; in assay [19], 0.307. Moreover, the z-score in assay [20] was 0.228 (inactive). In assay [2], this compound yielded a composite z-score of -0.248.
